Measurements published in ChEMBL document CHEMBL3433997, “St. Jude Leishmania screening dataset” (2016).

Assays:
Type in all cases: functional
[1] = molecular target: Solute carrier family 2, facilitated glucose transporter member 1 (Homo sapiens) (UniProt P11166); experiment: ST_JUDE_LEISH: Cytotoxicity at 2uM final concentration against transgenic Leishmania Mexicana promastigotes LmGLUT1 that are glucose transport deficient and complemented with the human glucose transporter GLUT1. Activity is measured by DNA content using SYBR green in vitro
Sequence of Solute carrier family 2, facilitated glucose transporter member 1 (Homo sapiens) (P11166 whole entry): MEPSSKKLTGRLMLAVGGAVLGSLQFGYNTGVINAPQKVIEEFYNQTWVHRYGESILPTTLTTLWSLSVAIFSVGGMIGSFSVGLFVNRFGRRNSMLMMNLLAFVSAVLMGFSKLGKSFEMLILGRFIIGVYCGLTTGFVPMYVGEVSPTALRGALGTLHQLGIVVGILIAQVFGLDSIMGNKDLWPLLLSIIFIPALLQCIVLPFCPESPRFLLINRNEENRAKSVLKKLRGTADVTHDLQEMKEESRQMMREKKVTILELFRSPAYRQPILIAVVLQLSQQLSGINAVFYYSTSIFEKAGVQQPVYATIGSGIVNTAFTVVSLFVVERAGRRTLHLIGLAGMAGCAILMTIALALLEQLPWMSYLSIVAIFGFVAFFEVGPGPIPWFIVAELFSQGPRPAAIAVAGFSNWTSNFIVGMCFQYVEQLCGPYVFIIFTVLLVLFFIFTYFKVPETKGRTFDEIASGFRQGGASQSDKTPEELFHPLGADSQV

[2] = molecular target: Hexose transporter 1 (Plasmodium falciparum) (UniProt O97467); experiment: ST_JUDE_LEISH: Cytotoxicity at 2uM final concentration against transgenic Leishmania Mexicana promastigotes LmPfHT that are glucose transport deficient and complemented with the Plasmodium falciparum hexose transporter. Activity is measured by DNA content using SYBR green in vitro
[3] = molecular target: Glucose transporter (Leishmania mexicana) (UniProt O61059); experiment: ST_JUDE_LEISH: Cytotoxicity at 2uM final concentration against transgenic Leishmania Mexicana promastigotes LmGT2 that are glucose transport deficient and complemented with the L. Mexicana glucose transporter 2. Activity is measured by DNA content using SYBR green in vitro

Row | SMILES | inhibition [1] [%] | inhibition [2] [%] | inhibition [3] [%]
1 | Cc1ccc(CNC(=O)[C@H](CC(C)C)Nc2cc(C)nc(NCc3ccccc3C)n2)cc1 | 4.3 | 4.62 | 3.14
2 | CCNc1cc(C(=O)N[C@@H](Cc2ccccc2Cl)[C@H](O)CNC2CCCCC2)cc(N2CCCCS2(=O)=O)c1 | 0.03 | 0.45 | -2.07
3 | CC(C)c1ccc(NC(=O)c2ccc(C(=O)NC3CCN(Cc4ccsc4)C3)cc2)cc1 (centres undefined) | 2.74 | 4.64 | 0.52
4 | CC12CN3CC(C)(CN(C1)C3c1cc(Br)ccc1O)C2O (centres undefined) | -3.78 | -1.64 | 4.22
5 | CCn1c(Sc2ccc([N+](=O)[O-])c(C#N)c2)nnc1-c1cccc(Cl)c1 | 1.53 | 0.29 | -1.08
6 | CN1CCN(c2cccc(-c3nnc(-c4cccc(OCC(=O)NCc5ccc(C(F)(F)F)cc5)c4)o3)c2)CC1 | 1.77 | 1.65 | 2.47
7 | CCCC/C=C(\Cl)c1ccc(O)c2c1C[C@H]1C[C@H]3[C@H](N(C)C)C(O)=C(C(N)=O)C(=O)[C@@]3(O)C(O)=C1C2=O | -0.21 | -1.57 | 0.16
8 | CC(C)C[C@H](NC(=O)c1cc(-c2ccc(C(C)(C)C)cc2)no1)C(=O)O.CC(C)C[C@H](NC(=O)c1conc1-c1ccc(C(C)(C)C)cc1)C(=O)O | 1.21 | 0.89 | 0.84
9 | OC(c1ccccc1)C1CN(CCC2CC3CCC2C3)CCC1(O)c1ccccc1 (centres undefined) | -0.77 | -3.69 | -3.24
10 | CCc1cc([C@H]2O[C@@H](n3cnc4c(NCC(c5ccccc5)c5ccccc5)nc(NCCNc5ccccn5)nc43)[C@H](O)[C@@H]2O)on1 | -1.61 | -0.53 | -2.53
11 | O=C(/C=C/c1ccc(Cl)c(Cl)c1)NCCCCN1CCCN(C(=O)Nc2cc(Cl)cc(Cl)c2)CC1 | 0.48 | 0.76 | 0.06
12 | COc1ccc(-c2cccc(NC(=O)c3cccc(Cl)c3)c2)cc1CN1CCC(O)CC1 | 8.59 | 6.33 | 5.34
13 | C#CCNCc1ccc(-c2cccc(-c3nc4cccc(C)c4[nH]3)c2)cc1 | 6.77 | 4.1 | 3.18
14 | COc1ccc(NC(=O)Nc2cccc(-c3ccncc3)c2)cc1N1CCN(C)CC1 | 6.92 | 7.39 | 7.22
15 | COc1ccccc1CCNc1nc(C)cc(N[C@@H](Cc2ccccc2)C(=O)NCc2cccs2)n1 | 2.42 | 2.49 | 0.42
16 | Clc1ccccc1/C=C/c1cncnc1Nc1ccc2[nH]c(Cc3ccccc3)nc2c1 | 7.21 | 2.53 | 1.23
17 | Cn1cc(CN2CCCC(COC(c3ccccc3)c3ccccc3)C2)cn1 (centres undefined) | 1.48 | 2.93 | 2.57
18 | O=C(NCC1CCN(Cc2cccc(F)c2)C1)c1cc(-c2cccc(C(F)(F)F)c2)cs1 (centres undefined) | -1.66 | -2.49 | 2.59
19 | CC(C)NCc1cccc(-c2cccc(-c3nc4cc(F)ccc4[nH]3)c2)c1 | 14.2 | 11.4 | 11.6
20 | CCCCCc1ccc(NC(=O)Nc2ccc(Cn3ncc(N4CCCNCC4)c(Cl)c3=O)cc2)cc1 | -1.1 | -1.27 | 0.47
21 | CO/C(=C\C=C\c1cc2cc(Cl)c(Cl)cc2[nH]1)C(=O)NCCCN1CCC(c2ccccc2)CC1 | 2.73 | 5.04 | 1.33
22 | CCOC(=O)c1c(CCc2ccc(C(F)(F)F)cc2)nc2c(c1-c1ccc(C(=O)N[C@@H](C)c3ccncc3)cc1)C(=O)N1CCC[C@@H]21 | 2.81 | 1.31 | 0.48
23 | O=C(Nc1cccc(-c2csc(-c3nc4ccccc4[nH]3)c2)c1)c1ccncc1 | 11.6 | 8.89 | 6.69

Row | SMILES | inhibition [1] [%] | inhibition [2] [%] | inhibition [3] [%]
24 | c1ccc(CNCc2ccc(-c3cccc(-c4nc5ccccc5[nH]4)c3)cc2)cc1 | -1.6 | -1.2 | -1.62
25 | COc1c(C2CCN(CCCCNC(=O)C=Cc3cc4cc(Cl)ccc4o3)CC2)ccc2c1CCCC2 | 2.11 | 0.56 | 0.08
26 | CN(C)c1ccc(-c2ccc(C(=O)NC3CCN(Cc4ccc(F)cc4)CC3)s2)cc1 | 5.83 | -1.68 | 3.76
27 | CN(Cc1ccc(C#N)cc1)C1CCN(c2cc(NC(=O)c3ccc(F)cc3)ccn2)CC1 | 1.28 | 2.79 | -1.93
28 | O=C(NCCN1Cc2ccccc2C1=O)c1ccc(Oc2ccc(C(=O)NCCN3Cc4ccccc4C3=O)cc2)cc1 | -0.35 | 0.02 | -0.4
29 | c1ccc2c3c(ccc2c1)Sc1c(ccc2ccccc12)N3 | 6.27 | 5.61 | 5.33
30 | CCN(C1CCCCC1)S(=O)(=O)c1ccc(OC)c(N2CCN(C(=O)C(Cl)(Cl)Cl)CC2)c1 | -1.48 | -2.46 | -0.47
31 | CC(CN1CCN(C)CC1)C(=O)Nc1ccc(-c2ccc(-c3nc4ccccc4[nH]3)s2)cc1 (centres undefined) | 5.66 | 5.15 | 3.56
32 | c1ccc(COc2ccc(Cn3ccc(-c4ccc(-n5ccnc5)cc4)n3)cc2)cc1.c1ccc(COc2ccc(Cn3nccc3-c3ccc(-n4ccnc4)cc3)cc2)cc1 | 0.24 | 1.54 | 1.48
33 | COc1cc2ncnc(Nc3ccc(OCc4ccccc4Br)c(Cl)c3)c2cc1OC | -3.06 | 1.28 | 6.38
34 | Cc1ccc(C)c(NC(=O)Nc2ccc(C)c(-c3ccc(C(=O)Nc4ccncc4)cc3)c2)c1 | 6.08 | 3.66 | 2.82
35 | CCOC(=O)CCCc1cc(NC2CCN(C)CC2)nc(Nc2ccc(C)cc2)n1 | -2.45 | 0.71 | -2.59
36 | CS(=O)(=O)NCCCNCc1ccc(-c2ccc(-c3nc4cc(F)ccc4[nH]3)cc2)cc1 | 7.49 | 4.28 | 4.63
37 | O=C(/C=C/c1ccc(Cl)c(Cl)c1)N1CCC(CN2CCC(Cc3c[nH]c4ccccc34)CC2)CC1 | 4.43 | 4.8 | 3.96
38 | CCC1N=C(N)N=C(N)N1OCCCOc1c(Cl)cc(Cl)cc1Cl (centres undefined) | 3.53 | 2.05 | 3.44
39 | O=C(c1ccc(-c2ccc(-c3nc4cc(C(F)(F)F)ccc4[nH]3)s2)cc1)N1CCCCC1CN1CCC(O)C1 (centres undefined) | 7.23 | 5.1 | 2.98
40 | N[C@@H](CCNC1CCN(c2cccc(C(F)(F)F)c2)CC1)Cc1ccc(F)c(F)c1 | 99.5 | 54.5 | 101
41 | CC(C)(C)C(=O)Nc1ccc(C(=O)Nc2cccc(-c3nc4ccccc4[nH]3)c2)cc1 | 1.87 | 0.85 | -0.79
42 | CCOC(=O)c1ccc(NC(=O)NC2CCN(CCCCCNC(=O)/C=C/c3ccc(Cl)c(Cl)c3)C2)cc1 (centres undefined) | 2.05 | 0 | 0.92
43 | Cc1cnc(CNCc2ccc(S(=O)(=O)Nc3ccc(Oc4cccc(Cl)c4)cc3)cc2)cn1 | 5.34 | 2.83 | 2.07
44 | Cc1ccc(CN2CCCCC(NC(=O)c3cc4ccccc4s3)C2)cc1 (centres undefined) | 0.16 | 0.49 | -8.68
45 | COC(=O)c1ccc2nc(-c3ccc(/C=C/C(=O)NC4CCN(Cc5ccccc5)CC4)cc3)[nH]c2c1 | 0.71 | 5.26 | 5.84
46 | O=C(Nc1cccc(CN2CCCN(Cc3cccc(Cl)c3)CC2)c1)c1ccc(Cl)c(Cl)c1 | 1.69 | 1.9 | 4.28

Row | SMILES | inhibition [1] [%] | inhibition [2] [%] | inhibition [3] [%]
47 | O=C(NCCc1ccccc1)c1cc(-c2cccnc2)cnc1NCC1CC1 | 3.62 | 6.01 | 1.98
48 | CCN(CCCN1CCCCC1)c1cc(C)nc(Nc2cc(C)ccc2C)n1 | -1.92 | 0.68 | -0.58
49 | COc1ccc(CCn2c(=N)c(C(=O)NCc3ccccc3)cc3c(=O)n4ccccc4nc32)cc1 | 12.9 | 12.8 | 8.6
50 | O=C(C=Cc1ccc(C(=O)Nc2ccc(C3=NCCN3)cc2)cc1)Nc1ccc(C2=NCCN2)cc1 | 5.16 | 5.38 | 5.13
51 | CSc1ccc(NC(=O)Nc2cc(C)nc3ccccc23)cc1 | 10.3 | 10.8 | 10.3
52 | O=C(Cc1ccccc1)NC(CCN1CCC(NC(=O)c2ccc(Cl)cc2)CC1)c1ccc(Cl)c(Cl)c1 (centres undefined) | 2.22 | 0.27 | 1.02
53 | Cc1sc(CNCCCNc2cc(=O)c3ccccc3[nH]2)cc1Br | 0.99 | 0.97 | 0.93
54 | CCNC(=O)c1ccc(-n2nc(C)cc2-c2ccccc2)cc1 | 2.66 | 3.31 | -0.67
55 | CCn1c(SCc2ccccc2)nc2c1c(=O)[nH]c(=O)n2C | -0.07 | -0.05 | -1.06
56 | COc1ccc(C)c(Nc2ccnc(Nc3cccc(-c4nc5ccccc5[nH]4)c3)n2)c1 | 3.82 | 1.79 | 2.68
57 | CCOc1cc(C(=O)NCc2ccc(Cl)c(Cl)c2)ccc1-c1nc2cc(Cl)ccc2[nH]1 | -0.85 | 2.33 | 7.21
58 | CCc1c[nH]c2c(N(c3ccccc3)S(C)(=O)=O)cc(C(=O)N[C@@H](Cc3ccccc3)[C@H](O)CNC(C)(C)CCCC(C)C)cc12 | 0.74 | 1.65 | 0.18
59 | CCn1cc(C=C2Oc3c(ccc(O)c3CN3CCCCC3)C2=O)c2ccccc21 | 5.49 | 4.09 | 3.27
60 | COc1ccc2nccc([C@@H](O)CN3CCC(NC(=O)/C=C/c4ccc5cc(C)[nH]c5c4)CC3)c2c1 | 3.96 | 3.03 | 1.91
61 | COc1cccc(-c2ccc(C(=O)NC3CCN(Cc4ccc(N(C)C)cc4)CC3)s2)c1 | 2.66 | 1.14 | -0.07
62 | CN(CC(=O)Nc1ccc(F)c(F)c1F)c1ncnc2sc(-c3ccccc3)cc12 | 3.92 | 4.09 | 2.74
63 | CCCCNC(=N)c1ccc(OCCCCCOc2ccc(C(=N)NCCCC)cc2)cc1 | 5.34 | 2.05 | -0.11
64 | O=C(Nc1cccc(C(F)(F)F)c1)c1ccc(S(=O)(=O)NC2CCN(CC3CCCCC3)C2)cc1 (centres undefined) | 3.79 | 3.31 | 4.54
65 | COc1ccc(NC(=O)NC2CCN(c3ccnc4cc(Cl)ccc34)CC2)cc1 | 3.93 | 1.61 | 0.02
66 | COc1ccc2nccc(N3CCC(CCNCc4ccc5c(n4)NC(=O)CO5)CC3)c2n1 | 0.66 | 0.67 | 1.8
67 | CC(C)c1ccc(CN2CCCCC(NC(=O)c3cc(-c4ccccc4F)cs3)C2)cc1 (centres undefined) | 8.71 | 8.1 | 11.2
68 | CCCc1cc(Cc2cnc(N)nc2N)cc(OC)c1OC | 0.14 | 2.78 | 0.24
